# Assay outcomes as filed in PubChem BioAssay.
# The list is not random: actives were taken first. Their share in the collection is about 7.9%.
# SW480 rereplic = DNA re-replication induction in SW480 cells. SW480 DNA re-replication, Hoechst DNA content imaging, 48 h. Potency, µM (doses to about 46.1 µM), without a hit: at the top dose re-replication activation, actives largely listed as activators. 340,000 tested, 1.8% active; note: % of control where 0% means no effect; nearly all actives have a fitted effect of over 55% in size
#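 DNA re-replication was detected as more nuclei of elevated Hoechst intensity after 48 hr exposure to compound (23 nL pinned per well of 250 cells).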
# KB-V1 cytotox = kills drug-selected multidrug resistant KB-V1 cells; AID 1347076; 400,000 tested, 3.4% active; KB-V1 MDR cells viability, CellTiter-Glo, 72 h; Potency, µM (series often up to 46.1 µM), usual class: cytotoxic; note: % is set by controls: 0 for no effect and ±100 for the full control effect; nearly all actives have a fitted effect of over 60% in size
#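 In this primary screen, KB-V1 cells overexpressing P-gp are incubated with library compounds (lowest to highest concentration) for 72 h at 37 degrees C before a luminescent ATP viability read.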
# MCF10A rerep = DNA re-replication induction in MCF 10a cells; MCF 10A DNA re-replication, Hoechst nuclear intensity, 48 h; Potency, µM (highest dose often 46.1 µM), for inactives: at the top dose activity, positive = re-replication, hits mostly activators; 350,000 tested, 2.9% active; note: % of control where 0% means no effect; nearly all actives have a fitted effect of over 50% in size
# HT1080NT lethal = kills 2HG-producing HT-1080-NT fibrosarcoma cells. HT-1080-NT fibrosarcoma viability, CellTiter-Glo ATP luminescence, 48 h. Potency, µM (doses to about 46.1 µM), inactives show at the highest dose activity, negative = less viability, actives largely listed as cytotoxic. 360,000 tested, 1.6% active. AID 686970;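 note: NT is the 2HG producing partner of a matched IDH1 knockdown line; 0% = DMSO-treated cells and -100% = media-only wells without cells; nearly all actives have a fitted effect of over 55% in size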
#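 HT-1080-NT; 750 cells/well; 5% FBS RPMI; 48 h compound, 37 degrees C; CellTiter-Glo luminescence; curve fitting and curve-class assignment.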
# KB-3-1 tox = kills parental KB-3-1 adenocarcinoma cells; Potency, µM (top dose mostly 46.1 µM), most hits filed as cytotoxic; KB-3-1 viability, CellTiter-Glo ATP luminescence, 72 h; 400,000 tested, 1.4% active; AID 1347075; note: % is set by controls: 0 for no effect and ±100 for the full control effect; nearly all actives have a fitted effect of over 60% in size
#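 Screening of KB-3-1 cells (DMEM, 10% FBS, phenol-red free) ran from lowest to highest compound concentration; after 72 h at 37 °C viability was read luminescently and curves fitted.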
# HT1080 IDH1KD tx = toxicity to HT-1080 IDH1 knockdown cells (counter line) | HT-1080 IDH1 knockdown viability, ATP luminescence, 48 h | Potency, µM (series often up to 46.1 µM), for inactives: at the highest dose activity, negative = toxicity, hits mostly cytotoxic | 360,000 tested, 2% active | AID 686971;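 note: 0% = DMSO wells and -100% = cell-free medium wells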
#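 Viability of IDH1-knockdown HT-1080 fibrosarcoma cells was assessed by CellTiter-Glo after 48 h at 37 °C with titrated compound; concentration-effect curves were classified by fit quality and response size.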
# The depositor's hits bear a star; i = inactive; ? = inconclusive; . = no result given; [ ] = dose if it differs, or a comment. Calls come from the whole dose curve; as a rule, active = well fitted curve in the direction sought with a large enough effect; inconclusive = small, poorly fitted or top-dose-only effect, or another doubt; inactive = no such curve, though single readings can be large; an effect the other way counts as inactive or inconclusive. Potency is the fitted concentration of half-maximal effect.
SMILES,SW480 rereplic,KB-V1 cytotox,MCF10A rerep,HT1080NT lethal,KB-3-1 tox,HT1080 IDH1KD tx
CCOC(=O)CNC(c1ccccc1)c1cc(Br)ccc1NC(=O)CCN1CCOCC1 (stereo unspecified),107%,?,10µM*,-29%,i,-4%
CCN(CC(=O)NC1CCS(=O)(=O)C1)S(=O)(=O)c1ccc(Br)cc1 (stereo unspecified),-1%,i,-2%,-2%,i,-2%
O=C(COC(=O)Cn1nnc2ccccc21)NC1CCCC1,-9%,i,-4%,-4%,i,-2%
COc1ccc(NC(=O)c2oc3ccccc3c2NC(=O)COc2ccc(C(C)C)cc2)c(OC)c1,.,?,.,.,i,.
CCOC(=O)c1nc2ccc(C)cc2c2c1C1CC(c3c(Cl)cccc31)N2C(=O)OCc1ccccc1 (stereo unspecified),.,?,.,3%,?,-29%
Cc1ccc(NC(=O)CN(C)C(=O)/C=C/c2ccc3c(c2)OCO3)cc1,-5%,?,-2%,3%[9.24 µM],i,4%
CCOC(=O)N1CCN(C(=O)CS(=O)(=O)c2cn(Cc3ccccc3C)c3ccccc23)CC1,0%,?,2%,0%,i,-1%
CCCC(=O)Nc1cccc(NC(=O)c2ccc(C)c([N+](=O)[O-])c2)c1,2%,i,-4%,-2%,i,12%
CC1=C/C(=N\OS(=O)(=O)c2ccccc2)C(C)=CC1=O,4.1µM*,5.8µM*,4µM*,4.6µM*,13µM*,9.2µM*
C=CCSc1nccc(-c2nn(-c3ccc(C)cc3)ccc2=O)n1,?,3.7µM*,8.2µM*,?,6.5µM*,?
C[C@@H]1CCCCCCCCC(=O)OCCN(C(=O)OC(C)(C)C)[C@H](C)CCCCCCCCC(=O)OCCN(C(=O)OC(C)(C)C)[C@H](C)CCCCCCCCC(=O)OCCN(C(=O)OC(C)(C)C)[C@H](C)CCCCCCCCC(=O)OCCN1C(=O)OC(C)(C)C,3%,i,27%,-6%,i,-5%
CCCCCCC[n+]1ccc(/C=C/c2c[nH]c3ccccc23)cc1,.,i,.,.,0.41µM*,.
CCCC(=O)NC(=S)Nc1ccc(S(=O)(=O)Nc2ccc(OCC)cc2)cc1,5%,?,?,4.6µM*,i,23µM*
O=c1[nH]c2cc([N+](=O)[O-])c([N+](=O)[O-])cc2[nH]c1=O,6.5µM*,i,0%,-10%,i,1%
Cc1nc2ncnn2c(N2CCN(c3cccc(C(F)(F)F)c3)CC2)c1C,-1%,2.6µM*,-4%,?,21µM*,?
CCN(CC)c1ccc(/C=N/NC(=O)c2ccc3nc[nH]c3c2)c(O)c1,21µM*,i,26%,?,?,2.1µM*
Cc1cccc(Nc2nnc(SCC(O)=C(C#N)c3nc4ccccc4[nH]3)s2)c1,25%,i,15µM*,-28%,i,?
O=C(C=P(c1ccccc1)(c1ccccc1)c1ccccc1)c1ccccc1-c1ccccc1C(=O)C=P(c1ccccc1)(c1ccccc1)c1ccccc1,13µM*,i,63%,13µM*,?,7.3µM*
CCNC(=O)c1cc2c(c(-c3cccc(-c4ccccc4F)c3)n1)[C@@H](CCO)N(C(=O)CC)C2,.,?,.,-6%,i,-8%
CCOC(=O)c1ccc(-n2cccc2/C=C2\NC(=O)NC2=O)cc1,18µM*,7.3µM*,7.3µM*,.,5.8µM*,.
CCc1ccc(NC(=O)CSc2nccn2-c2cccc(C)c2C)cc1,.,?,.,.,i,.
COc1ccc(/C=C2\SC(=S)N(CCCC(=O)N3CCOCC3)C2=O)cc1OC,4%,?,5%,-1%,?,-7%
C=CCOc1ccc(C2C3=C(CCCC3=O)N(CC(=O)O)C3=C2C(=O)CCC3)cc1OCC,-5%,?,-2%,26%,i,16%
N#C/C(C(=O)Nc1ccc(Cl)cc1)=C(/S)Nc1ccccc1,?,?,?,?,i,?
CCn1nnc(NC(=O)C(C)Oc2ccc(Cl)cc2Cl)n1 (stereo unspecified),-10%,18µM*,1%,-16%,i,-4%
CCOc1ccc(NC(=O)COC(=O)c2c(OC)cccc2OC)cc1,-6%,i,1%,16%,i,4%
